Reference: PubChem BioAssay AID1159580 (chemical genetic matrix, 2015)
The campaign covered roughly 5,500 compounds. About 2,000 (36%) were called active. Roughly 18% stayed inconclusive and do not appear here. No stated cut-off is given here; in the data, active means normalized growth mostly below about 0.91 (no sharp cut-off); inconclusive means no clear call, values can overlap the other calls; inactive means mostly above about 0.92. The list shows a part of the results.

Assay: chemical genetic growth profiling, strain panel (AID 1159580);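 further: tested at 20 µM; growth read once vehicle control cultures reached saturation at 30 °C; 1 = growth at the plate median or of vehicle wells; lower values mean less growth of the strain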
Conditions: S. cerevisiae deletion strains, growth OD

Measured: normalized growth

NC/C=C/C(=O)O
inactive: locus YAL013W, strain DEP1, active compounds read low 1.02 | locus YAL021C, strain ccr4, active compounds read low 0.968 | locus YAL026C, strain drs2, active compounds read low 0.997 | locus YAL030W, strain snc1, active compounds read low 1 | locus YAL040C, strain CLN3, active compounds read low 0.998 | locus YBL061C, strain skt5, active compounds read low 1.01 | locus YBR009C, strain hhf1, active compounds read low 1.01 | locus YBR021W, strain FUR4, active compounds read low 1.01 | locus YBR023C, strain chs3, active compounds read low 1 | locus YBR171W, strain sec66, active compounds read low 0.985 | locus YBR229C, strain ROT2, active compounds read low 1.01 | locus YBR231C, strain swc5, active compounds read low 1.02 | locus YBR279W, strain paf1, active compounds read low 1.01 | locus YCL011C, strain gbp2, active compounds read low 0.983 | locus YCL016C, strain dcc1, active compounds read low 1.01 | locus YCL029C, strain bik1, active compounds read low 1.02 | locus YCL061C, strain MRC1 (second series), active compounds read low 1 | locus YCL061C, strain MRC1, active compounds read low 0.987 | locus YCL069W, strain vba3, active compounds read low 0.992 | locus YCR088W, strain abp1, active compounds read low 0.986 | locus YDL005C, strain med2, active compounds read low 1.01 | locus YDL035C, strain GPR1, active compounds read low 1.04 | locus YDL040C, strain nat1, active compounds read low 1 | locus YDL074C, strain BRE1, active compounds read low 0.986 | locus YDL101C, strain DUN1, active compounds read low 1 | locus YDL134C, strain PPH21, active compounds read low 1.01 | locus YDL185W, strain tfp1, active compounds read low 1.02 | locus YDL192W, strain arf1, active compounds read low 1.01 | locus YDR001C, strain nth1, active compounds read low 0.987 | locus YDR069C, strain doa4, active compounds read low 1.03 | locus YDR101C, strain arx1, active compounds read low 1.02 | locus YDR137W, strain rgp1, active compounds read low 1.01 | locus YDR150W, strain NUM1, active compounds read low 1.01 | locus YDR159W, strain sac3, active compounds read low 1.02 | locus YDR162C, strain NBP2, active compounds read low 0.986 | locus YDR195W, strain ref2 1.01 | locus YDR297W, strain sur2, active compounds read low 1.01 | locus YDR318W, strain mcm21, active compounds read low 1.05 | locus YDR334W, strain swr1, active compounds read low 1 | locus YDR335W, strain msn5, active compounds read low 1.01 | locus YDR363W, strain ESC2, active compounds read low 0.999 | locus YDR388W, active compounds read low 1.01 | locus YDR392W, strain spt3, active compounds read low 0.965 | locus YDR502C, strain sam2, active compounds read low 0.999 | locus YEL003W, strain gim4, active compounds read low 0.99 | locus YEL037C, strain rad23, active compounds read low 0.982 | locus YEL061C, strain CIN8 (second series), active compounds read low 0.99 | locus YEL061C, strain CIN8, active compounds read low 1.01 | locus YER002W, strain NOP16, active compounds read low 0.975 | locus YER015W, strain faa2, active compounds read low 1.01 | locus YER016W, strain bim1, active compounds read low 1.02 | locus YER110C, active compounds read low 1.02 | locus YER111C, strain swi4, active compounds read low 0.98 | locus YER155C, strain BEM2 (second series), active compounds read low 1.01 | locus YER155C, strain BEM2, active compounds read low 0.999 | locus YER167W, strain BCK2, active compounds read low 1.05 | locus YFR010W, strain ubp6, active compounds read low 1.01 | locus YGL078C, strain dbp3, active compounds read low 0.994 | locus YGL086W, strain mad1, active compounds read low 1.04 | locus YGL167C, strain pmr1, active compounds read low 1.01 | locus YGL173C, strain kem1, active compounds read low 1.01 | locus YGL227W, strain vid30, active compounds read low 0.988 | locus YGL240W, strain doc1, active compounds read low 1.02 | locus YGL248W, strain PDE1, active compounds read low 1.01 | locus YGL253W, strain hxk2, active compounds read low 1 | locus YGR078C, strain PAC10, active compounds read low 1.01 | locus YGR135W, strain pre9, active compounds read low 0.996 | locus YGR229C, strain SMI1, active compounds read low 1.01 | locus YGR252W, strain gcn5, active compounds read low 1.03 | locus YHR013C, strain ard1, active compounds read low 0.999 | locus YHR027C, strain rpn1, active compounds read low 1.01 | locus YHR030C, strain SLT2, active compounds read low 1.01 | locus YHR079C, strain IRE1 (second series), active compounds read low 1.01 | locus YHR094C, strain hxt1, active compounds read low 1.01 | locus YHR129C, strain ARP1, active compounds read low 1.02 | locus YHR142W, strain chs7, active compounds read low 0.975 | locus YHR200W, strain rpn10, active compounds read low 1.02 | locus YIL066C, strain RNR3, active compounds read low 1.02 | locus YIL073C, strain SPO22, active compounds read low 1.13 | locus YIL125W, strain kgd1, active compounds read low 1.01 | locus YIR030C, strain dcg1, active compounds read low 1.02 | locus YJL092W, strain hpr5, active compounds read low 0.984 | locus YJL095W, strain BCK1 (second series), active compounds read low 1.01 | locus YJL095W, strain BCK1, active compounds read low 1.03 | locus YJL115W, strain asf1, active compounds read low 0.994 | locus YJL129C, strain trk1, active compounds read low 0.994 | locus YJL134W, strain LCB3, active compounds read low 1.01 | locus YJL154C, strain vps35, active compounds read low 0.987 | locus YJL164C, strain tpk1, active compounds read low 0.989 | locus YJL166W, strain qcr8, active compounds read low 1.02 | locus YJL168C, strain set2, active compounds read low 1 | locus YJL187C, strain SWE1 (second series), active compounds read low 1.01 | locus YJL187C, strain SWE1, active compounds read low 1.02
